A short description of experiment [1]: binders of probe aFSTL3 on microarray, primary screen, stem cell growth factor project, biochemical, small-molecule microarray, fluorescence 635/667 (AID 1064).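 Also: measures binding of the biotinylated anti-FSTL3 antibody to printed compounds.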 As to conditions: higher = more signal.
Experiment [2] in a line: binders from COS7 lysate, DM2A8 probe, primary screen, torsin A project, cell lysate, small-molecule microarray, fluorescence 635/667 (AID 1065). The settings on record: higher = more signal, COS7 lysate expressing mutant human TOR1A.
Experiment [3] in a line: binders of probe aFGF2 on microarray, primary screen, stem cell growth factor project, biochemical, small-molecule microarray, fluorescence 635/667 (AID 1067).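 Also: measures binding of biotinylated aFGF2 protein to printed compounds on slides; z-score merges feature fluorescence and signal-to-noise across triplicate slides.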 The settings on record: higher = more signal.
A short description of experiment [4]: binders of probe aFGF10 on microarray, primary screen, stem cell growth factor project, biochemical, small-molecule microarray, fluorescence 635/667 (AID 1071).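 Also: score merges 667 nm spot intensity and signal to noise from triplicate slides.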 As to conditions: higher = more signal.
The target in experiment [5] is Neurogenic locus notch homolog protein 2 (Homo sapiens) (UniProt Q04721). The experiment is described as follows: Notch2 binders on small-molecule microarrays, primary screen, biochemical, small-molecule microarray, 635 nm fluorescence, stem cell growth factors (AID 1073). The settings on record: Notch2 binding, higher = more signal.
Experiment [6] deals with Pro-neuregulin-1, membrane-bound isoform (Homo sapiens) (UniProt Q02297). The experiment is described as follows: NRG1 binders on small-molecule microarrays, primary screen, psychiatric disease protein project, biochemical, small-molecule microarray, fluorescence 635/667 (AID 1075).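 Also: score combines 667 nm spot fluorescence with signal to noise.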 The settings on record: NRG1 binding, 635 nm fluorescence, higher = more signal.
In experiment [7] the test system is Neuregulin-1 EGF-like domain. Kind of experiment: binders of neuregulin-1 EGF-like domain, primary screen, biochemical, small-molecule microarray, 635 nm fluorescence (AID 1081).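 Also: binding of the protein to compounds printed on small-molecule microarray slides.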 The settings on record: small-molecule microarray binding, higher = more signal.
Experiment [8] can be described thus: FRG1 promoter luciferase signal modulators, primary screen, FRG1 inhibition for FSHD, cell-based, C2C12 myotubes, firefly/Renilla luciferase, luminescence (AID 1084). As to conditions: higher = more signal, called active from +8 up or from −8 down.
Experiment [9] in a line: binders of probe aFST on microarray, primary screen, stem cell growth factor project, biochemical, small-molecule microarray, fluorescence 635/667 (AID 1086).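 Also: score merges 667 nm fluorescence with signal-to-noise of each printed compound spot.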 As to conditions: higher = more signal.
A short description of experiment [10]: binders of probe aHhip on microarray, primary screen, stem cell growth factor project, biochemical, small-molecule microarray, fluorescence 635/667 (AID 1087).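 Also: score merges spot fluorescence at 667nm with spot signal to noise ratio.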 As to conditions: higher = more signal.

Calls of active or inactive are those of the source.

Chain of Pro-neuregulin-1, membrane-bound isoform (Homo sapiens) (Q02297 whole entry, looked up, the tested form may be a part, canonical isoform): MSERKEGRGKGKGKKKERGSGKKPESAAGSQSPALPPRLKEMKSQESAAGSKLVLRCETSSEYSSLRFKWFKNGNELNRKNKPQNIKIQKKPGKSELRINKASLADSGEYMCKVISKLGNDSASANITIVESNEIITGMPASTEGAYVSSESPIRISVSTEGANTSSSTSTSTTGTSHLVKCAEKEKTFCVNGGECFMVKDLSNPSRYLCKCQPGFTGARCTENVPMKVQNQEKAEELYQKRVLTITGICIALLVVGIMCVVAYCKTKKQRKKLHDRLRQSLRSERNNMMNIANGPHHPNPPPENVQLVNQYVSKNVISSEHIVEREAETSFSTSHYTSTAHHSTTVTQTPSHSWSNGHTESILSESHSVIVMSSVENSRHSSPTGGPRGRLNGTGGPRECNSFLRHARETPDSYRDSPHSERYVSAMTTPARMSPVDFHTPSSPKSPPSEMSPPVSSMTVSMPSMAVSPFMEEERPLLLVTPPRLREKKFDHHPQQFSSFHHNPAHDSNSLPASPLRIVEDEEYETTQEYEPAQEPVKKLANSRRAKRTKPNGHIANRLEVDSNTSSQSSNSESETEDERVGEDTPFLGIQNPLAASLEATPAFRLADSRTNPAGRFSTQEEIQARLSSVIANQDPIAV
Chain of Neurogenic locus notch homolog protein 2 (Homo sapiens) (Q04721 whole entry, looked up, canonical isoform): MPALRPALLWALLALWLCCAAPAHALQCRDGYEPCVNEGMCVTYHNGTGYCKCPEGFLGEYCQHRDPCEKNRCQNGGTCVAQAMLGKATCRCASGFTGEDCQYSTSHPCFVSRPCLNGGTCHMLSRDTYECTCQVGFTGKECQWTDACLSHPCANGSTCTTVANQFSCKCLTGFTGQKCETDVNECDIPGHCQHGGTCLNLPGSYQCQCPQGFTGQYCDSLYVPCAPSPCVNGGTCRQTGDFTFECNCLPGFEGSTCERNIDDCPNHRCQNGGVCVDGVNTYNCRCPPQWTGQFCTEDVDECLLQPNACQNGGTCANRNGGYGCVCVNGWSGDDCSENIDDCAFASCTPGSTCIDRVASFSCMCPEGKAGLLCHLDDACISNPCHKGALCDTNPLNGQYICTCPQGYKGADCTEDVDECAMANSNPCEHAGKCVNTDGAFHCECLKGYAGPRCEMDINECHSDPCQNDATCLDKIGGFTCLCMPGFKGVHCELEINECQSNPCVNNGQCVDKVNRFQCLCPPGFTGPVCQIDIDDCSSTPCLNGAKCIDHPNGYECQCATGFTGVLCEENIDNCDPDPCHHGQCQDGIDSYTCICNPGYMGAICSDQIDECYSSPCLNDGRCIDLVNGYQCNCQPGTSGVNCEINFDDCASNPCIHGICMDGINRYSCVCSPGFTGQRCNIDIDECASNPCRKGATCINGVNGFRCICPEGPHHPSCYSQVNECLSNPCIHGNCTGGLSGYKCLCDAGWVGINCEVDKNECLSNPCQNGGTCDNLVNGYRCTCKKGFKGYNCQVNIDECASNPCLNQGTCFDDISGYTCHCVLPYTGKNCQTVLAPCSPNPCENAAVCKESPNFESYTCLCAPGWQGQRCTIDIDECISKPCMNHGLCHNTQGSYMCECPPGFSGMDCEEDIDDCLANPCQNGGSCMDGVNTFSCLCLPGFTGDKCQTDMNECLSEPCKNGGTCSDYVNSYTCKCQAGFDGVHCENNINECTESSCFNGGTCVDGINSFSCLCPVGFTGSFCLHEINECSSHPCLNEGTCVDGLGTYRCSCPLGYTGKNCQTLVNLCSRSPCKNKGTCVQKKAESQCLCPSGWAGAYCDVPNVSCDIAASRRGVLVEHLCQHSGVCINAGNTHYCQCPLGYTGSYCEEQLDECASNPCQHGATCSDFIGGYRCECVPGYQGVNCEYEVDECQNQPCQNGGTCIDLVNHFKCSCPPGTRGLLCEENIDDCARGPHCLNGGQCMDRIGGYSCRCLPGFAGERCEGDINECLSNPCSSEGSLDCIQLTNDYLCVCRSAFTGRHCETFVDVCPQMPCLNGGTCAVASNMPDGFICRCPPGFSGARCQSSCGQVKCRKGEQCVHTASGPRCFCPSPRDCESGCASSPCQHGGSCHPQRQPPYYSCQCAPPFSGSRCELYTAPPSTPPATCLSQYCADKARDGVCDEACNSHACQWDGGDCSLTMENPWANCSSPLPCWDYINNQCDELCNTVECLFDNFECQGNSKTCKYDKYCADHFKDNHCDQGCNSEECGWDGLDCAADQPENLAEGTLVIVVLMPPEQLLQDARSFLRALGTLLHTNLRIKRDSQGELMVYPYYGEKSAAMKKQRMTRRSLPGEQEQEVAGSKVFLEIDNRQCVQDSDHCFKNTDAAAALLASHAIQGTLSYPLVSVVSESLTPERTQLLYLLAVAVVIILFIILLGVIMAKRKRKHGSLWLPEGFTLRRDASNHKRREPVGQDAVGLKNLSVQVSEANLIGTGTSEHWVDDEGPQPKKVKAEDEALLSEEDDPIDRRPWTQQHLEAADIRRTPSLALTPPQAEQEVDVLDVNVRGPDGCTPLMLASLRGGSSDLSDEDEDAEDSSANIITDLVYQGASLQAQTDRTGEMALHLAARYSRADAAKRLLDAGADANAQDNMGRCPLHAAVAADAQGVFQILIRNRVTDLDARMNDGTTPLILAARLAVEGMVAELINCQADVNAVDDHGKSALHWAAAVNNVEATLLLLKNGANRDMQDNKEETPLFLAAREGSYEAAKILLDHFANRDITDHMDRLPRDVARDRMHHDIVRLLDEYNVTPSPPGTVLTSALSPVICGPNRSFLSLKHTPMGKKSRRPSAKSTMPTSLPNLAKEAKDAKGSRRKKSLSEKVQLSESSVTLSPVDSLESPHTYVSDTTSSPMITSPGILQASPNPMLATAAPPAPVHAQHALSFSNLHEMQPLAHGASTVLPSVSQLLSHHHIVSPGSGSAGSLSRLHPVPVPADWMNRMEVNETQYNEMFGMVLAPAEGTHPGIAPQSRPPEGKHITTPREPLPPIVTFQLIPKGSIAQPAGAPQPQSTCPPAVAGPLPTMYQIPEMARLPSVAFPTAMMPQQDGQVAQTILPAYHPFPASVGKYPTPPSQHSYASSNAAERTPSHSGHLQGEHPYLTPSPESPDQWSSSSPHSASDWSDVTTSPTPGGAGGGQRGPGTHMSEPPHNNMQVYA

In the case of `O=C1C[C@@H](O)[C@@H](O)[C@@H]2[C@@H]3C(=O)N(Cc4ccccc4)C(=O)[C@@H]3CC[C@@H]12`, the composite z-score in experiment [1] was -0.281; in experiment [2], 0.311; in experiment [3] it was -0.0573; in [4], 0.286; in experiment [5], 0.474; in [6], 0.205. Also, the composite z-score is 0.771 in experiment [7], -0.0427 in experiment [9] and -0.204 in [10]. The z-score in experiment [8] was 0.554 (inactive).
Regarding `CO[C@H](C1CCCCC1)[C@H](C)C=CCC(=O)OCCCc1ccccc1`, the composite z-score in [1] is -0.13; in [2] it was 0.216; in [3], -0.155; in [4] it was -0.104; in experiment [5], -0.163; in experiment [6], -0.137. In addition, the composite z-score in experiment [7] was -0.647; in [9], -0.175; in experiment [10], -0.145. For the same compound, the z-score in [8] was 0.567 (inactive).
Consider `CCOC(=O)[C@H](CC(C)C)NC(=O)CCC1CC(OC(=O)NCc2ccc3c(c2)OCO3)CC2(CCCC(COC(=O)NCC(c3ccccc3)c3ccccc3)O2)O1` (stereo not given in full), for which the composite z-score is -0.354 in [1]; -0.168 in experiment [2]; -0.0692 in experiment [3]; 0.229 in experiment [4]; 0.129 in experiment [5]; 0.49 in experiment [6]. The results for the composite z-score in [7], in experiment [9] and in [10] were 1.17, 0.344 and -0.0994, respectively. Besides, the z-score in [8] was 2.69 (inactive).
`CO[C@@H]1COC(=O)CC=C[C@H](C)[C@H](OC)COC(=O)[C@H](C)NC(=O)CC=C[C@H]1C`: the composite z-score in experiment [1] was -0.729; in experiment [2], 1.42; in [3] it was -0.132; in experiment [4], -0.267; in [5], -0.316; in experiment [6], -0.63. The results for the composite z-score in experiment [7], in experiment [9] and in experiment [10] were 0.347, 0.0458 and -0.0491, respectively. The z-score in [8] was -0.175 (inactive).
As to `O=C1[C@H]2[C@H]3[C@H](O)[C@H](O)CC(=NOCc4ccccc4)[C@@H]3CC[C@H]2C(=O)N1C[C@@H]1CCCO1`, the composite z-score in experiment [1] was -0.278; in experiment [2] it was -0.22; in [3], -0.116; in [4] it was -0.125; in experiment [5], 0.176; in experiment [6], 0.0461. In addition, the composite z-score was -0.288 in [7], 0.271 in experiment [9] and -0.27 in [10]. In experiment [8], the z-score is 1.36 (inactive).
As for `COC(=O)CC=C[C@@H](C)[C@@H](C=NO[C@H](C)c1cn([C@@H]2COC[C@H]2O)nn1)NS(=O)(=O)c1ccc(C)cc1`, the composite z-score in experiment [1] is -0.279; in experiment [2], 0.612; in experiment [3], -0.0027; in experiment [4], 0.575; in experiment [5], 0.283; in experiment [6] it was 0.0806. The results for the composite z-score in [7], in experiment [9] and in [10] were 0.928, 0.374 and -0.166, respectively. The z-score in experiment [8] is -1.24 (inactive).
In the case of `C[C@H]1COC(=O)[C@@H]2CCCN2C(=O)[C@@H](C)COC(=O)[C@H](Cc2ccccc2)NC1=O`, the composite z-score was -0.596 in experiment [1]; 0.142 in experiment [2]; -0.183 in experiment [3]; 0.525 in [4]; 0.731 in experiment [5]; -0.147 in experiment [6]. The results for the composite z-score in experiment [7], in experiment [9] and in experiment [10] were 0.184, 0.761 and -0.0645, respectively. In addition, the z-score in experiment [8] was -0.0297 (inactive).
For the compound `C[C@H](ON=C1[C@H]2CCn3c(=O)n(-c4ccccc4)c(=O)n3[C@H]2[C@H](O)[C@@H]2O[C@H]12)c1cn([C@H](CO)Cc2ccccc2)nn1`, the composite z-score is -0.317 in experiment [1]; 0.386 in experiment [2]; -0.0189 in experiment [3]; 0.347 in experiment [4]; 0.862 in experiment [5]; -0.0139 in experiment [6]. The composite z-score in experiment [7] was 0.764; in experiment [9], 0.138; in experiment [10] it was 1.13. Besides, in experiment [8], the z-score is 0.68 (inactive).
On to `CCOC(=O)NN=C1C[C@@H](O)[C@@H](O)[C@@H]2[C@@H]3C(=O)N(Cc4ccc5c(c4)OCO5)C(=O)[C@@H]3CC[C@H]12`, for which the composite z-score in [1] is -0.428; in experiment [2], 0.0687; in experiment [3], -0.113; in [4] it was -0.388; in experiment [5], -0.434; in experiment [6], 0.279. Also, the composite z-score in [7] was 0.678; in experiment [9] it was 0.625; in [10], -0.0645. Further, the z-score in experiment [8] is 0.855 (inactive).
As to `CCOC(=O)[C@H](Cc1ccccc1)NC(=O)CCC1CC(OC(=O)NCCc2ccc(F)cc2)CC2(CCCC(COC(=O)NCCc3ccc(Cl)cc3)O2)O1` (stereo not given in full), the composite z-score in experiment [1] was -0.431; in experiment [2], -0.0057; in experiment [3], -0.0523; in experiment [4], 0.248; in experiment [5], 0.622; in experiment [6] it was 0.843. Further, the composite z-score was 0.872 in experiment [7], 0.233 in experiment [9] and 0.0623 in [10]. Further, in experiment [8], the z-score is 0.301 (inactive).
`O=C1C=C[C@@H](O)[C@@H]2[C@@H]3C(=O)N(C[C@@H]4CCCO4)C(=O)[C@@H]3CC[C@@H]12`: the composite z-score in experiment [1] is -0.518; in experiment [2], 0.0078; in experiment [3], -0.103; in [4], 0.458; in experiment [5], 0.141; in experiment [6], -0.0326. The composite z-score is 0.691 in experiment [7], 0.041 in [9] and -0.136 in experiment [10]. Moreover, in experiment [8], the z-score was -0.241 (inactive).
In the case of `Cc1ccc(S(=O)(=O)NC(CCc2ccccc2)CC(=O)C(C)(C)C)cc1` (stereo not given), the composite z-score was -0.651 in [1]; 0.339 in experiment [2]; -0.228 in experiment [3]; 0.711 in experiment [4]; 0.747 in experiment [5]; 0.132 in [6]. For the same compound, the composite z-score in [7] was 0.459; in experiment [9], 0.195; in experiment [10], -0.261. In [8], the z-score is -3.04 (inactive).
As for `CO[C@@H]1COC(=O)[C@@H]2CCCN2C(=O)[C@@H](C)COC(=O)CC=C[C@H]1C`, the composite z-score is -0.776 in experiment [1]; 0.313 in experiment [2]; -0.122 in experiment [3]; 0.397 in [4]; 0.5 in [5]; 0.0187 in experiment [6]. In addition, the composite z-score in experiment [7] was found to be 1.02; in experiment [9], 0.271; in experiment [10] it was 0.607. Besides, the z-score in experiment [8] was 0.719 (inactive).
Turning to `COC(=O)CC=C[C@@H](C)[C@@H](C=NOC[C@@H](O)[C@H]1O[C@@H]2OC(C)(C)O[C@@H]2[C@H]1O)NS(=O)(=O)c1ccc(C)cc1`, the composite z-score in experiment [1] was -0.383; in experiment [2], 0.746; in [3], -0.171; in [4], 0.347; in experiment [5], 0.463; in experiment [6], -0.0399. Further, the composite z-score in [7] was -0.124; in experiment [9], 0.155; in [10], -0.641. The z-score in experiment [8] is 0.703 (inactive).
In the case of `CCC1=NOC(CCC2CC(OC(=O)NCc3cccc4c3OCO4)CC3(CCCC(COC(=O)NCCc4ccccc4OC)O3)O2)C1` (stereo not given), the composite z-score in [1] was -0.173; in experiment [2] it was 0.13; in [3], -0.0466; in [4], 0.504; in [5], 0.608; in [6], 0.796. For the same compound, the composite z-score in experiment [7] is 0.793; in experiment [9] it was 0.243; in experiment [10] it was -0.151. For the same compound, in experiment [8], the z-score is 1.02 (inactive).
For the compound `CC(C)=CCCC(C)=CCON=C1C[C@@H](O)[C@@H](O)[C@@H]2[C@@H]3C(=O)N(C(C)(C)C)C(=O)[C@@H]3CC[C@H]12`, the composite z-score in [1] is -0.28; in [2], -0.0211; in experiment [3], 0.0122; in experiment [4] it was 0.406; in experiment [5], 0.591; in [6], 0.0095. For the same compound, the composite z-score in [7] is 0.744; in experiment [9], -0.0538; in experiment [10], -0.0994. Besides, the z-score in experiment [8] is 0.132 (inactive).
In the case of `C#CCCCON=C1C[C@@H](O)[C@@H](O)[C@@H]2[C@@H]3C(=O)N(c4ccc(F)cc4F)C(=O)[C@@H]3CC[C@@H]12`, the composite z-score in experiment [1] is -0.398; in [2] it was 1.69; in experiment [3] it was -0.138; in [4], 0.103; in experiment [5], 0.329; in [6] it was 0.0095. Besides, the composite z-score is -0.114 in [7], 0.0638 in experiment [9] and 0.235 in experiment [10]. In [8], the z-score was -0.236 (inactive).

The values are drawn from PubChem BioAssay.
